# The campaign covered roughly 140,000 compounds. About 4,300 (3.1%) were called active. Inconclusive results (about 21%) are left out. The sample holds actives, similar compounds and a random draw of the others, so the mix is not that of the screen.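 Rule for the calls: active = readout at or below -70, meaning at least 70% loss of cells showing the perinucleolar compartment, a nuclear body marking cancer cells; inconclusive = readout between -30 and a set limit; inactive = the rest.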
# Experiment: High Content Assay for Compounds that inhibit the Assembly of the Perinucleolar Compartment;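 note: plate controls were DMSO wells for no effect and camptothecin positive control wells for full effect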
# Conditions: PC3M PTB-GFP, PNC prevalence imaging, 16 h; at 10 µM; active compounds read low
# Source text: High Content Assay for Compounds that inhibit the Assembly of the Perinucleolar Compartment NIH Chemical Genomics Center [NCGC] NIH Molecular Libraries Probe Centers Network [MLPCN] MLPCN Grant: MH082371-01A2 Assay Submitter (PI): Sui Huang, Northwestern University, Feinberg School of Medicine, Cell and Molecular Biology, Chicago, Illinois. The perinucleolar compartment (PNC) is a non-membrane-bound nuclear subdomain that is associated with but structurally distinct from the nucleolus. The PNC is a heritable trait, in which the number of PNCs per cell in daughter cells often mimics that of their mother cells. The PNC is heterogeneous in shape, is stable through interphase, disassembles during mitosis, and reassembles in early G1. The PNC is concentrated with newly synthesized RNA polymerase III (pol III) RNAs (MRP RNA, RNAse P H1 RNA, hY RNAs[hY1, 2, 5], Alu RNA, and SRP [7SL] RNA) and RNA binding proteins (nucleolin, PTB, CUG-BP, KSRP, Raver1, Raver2, and Rod). […] Extensive in vitro studies have shown that the PNC is unique to tumor cells and preferentially forms in tumor cells derived from solid tissues. Examination of cancer cell lines from various origins and malignant capacities has shown that PNC prevalence correlates with the malignancy of tumors and has the potential to be developed as a pan-cancer prognostic marker. […] Although the PNC is associated with a DNA locus and a handful of components have been identified, much remains to be investigated regarding the structure and function of the PNC and its mechanistic link to cancer. We have previously shown that PNC prevalence reduction is a valid strategy to identify compounds that can be used to study the structure and function of the PNC. It is necessary, however, to create a screening platform that is able to test a large number of compounds in an automated fashion. Here we report the development and robustness of an automated whole-cell phenotypic image-based screening assay that is capable of identifying such compounds.
# PNC High Content Imaging Assay Procedure: 1. Cells at a density of 75-90% confluency in T175 flasks were harvested using 7 ml TrypLE Express cell dissociation reagent. After dissociation (5 minutes room temperature incubation) 10 ml of complete media was added to the TrypLE/cell suspension. The liquid was transferred to a 50 ml Conical tube and cells were pelleted at 1000 RPM for 5 min. Supernatant was removed and cells were resuspended to a final density of 150-200 cells/ul in complete media. 2. Cells were plated in 5 ul volume (750-1000 cells/well) into 1536 well Black uclear Aurora Low Base plates and allowed to recover and adhere at 37 C in a humidified 5% CO2 incubator for 4 hours. 3. After 4 hour incubation, compound libraries (23 nl of […] in columns 5-48) were transferred to the plates in duplicate using a 1536 well pintool. Camptothecin positive control (59 uM final) was added to column 2 and 1:3 dilutions of camptothecin was added to column 3. DMSO negative controls were present in columns 1 and 4. 4. After a 16 hour incubation in the 37 C incubator, cells were fixed by the addition of 4 ul of 6% EM grade paraformaldehyde (containing 0.1% triton X 100) directly to the cells. The plates were incubated at room temperature for 20 minutes. The liquid was removed using a 32 channel Kalypsys aspirator and the fixed cells were washed twice with 5 ul PBS followed by a final addition of 5 ul PBS containing 1 ug/ml Hoechst 33342. 5. Fixed plates were sealed and sotred at 4C until imaged. 6. Plates were imaged on an InCell 1000 automated microscope using a 20 x objective, a standard FITC filter set, no camera binning, and an exposure time of ~100-150 msec/well. 7. Data analysis. PNC prevalence was determined using the Multitarget analysis module from InCell Workstation software (V3.5 ) and analysis was run on a quad core workstation using the Incell Developer Toolbox (V1.7). […]
row,Compound,"activity change (PNC), negative = inhibition"
1,CCCCCn1c(=O)c(C(=O)NCc2ccccn2)c(O)c2ccccc21,-112% (active)
2,C=CCn1c(O)c(/C=N/N2CCOCC2)c(=O)[nH]c1=S,60.9% (inactive)
3,Cc1ccc(Cn2c(C)c3cnn(CC(=O)N4CCC5(CC4)OCCO5)c(=O)c3c2C)cc1,-100% (active)
4,CNC(=S)N/N=C1\C2CN3CCN(C2)CC1(c1ccccc1)C3,-18.5% (inactive)
5,O=C(CCCn1c(=O)[nH]c2cc(Cl)ccc2c1=O)N1CCC2(CC1)OCCO2,44% (inactive)
6,Cc1ccc(-n2c(-c3ccc([N+](=O)[O-])cc3)nc3ccccc3c2=O)cc1,-17% (inactive)
7,CC(C)N(CC#CCC1(O)c2ccccc2-c2ccccc21)C(C)C,48.8% (inactive)
8,CN(C)CC1CCCCC1OC(=O)c1ccc(Cl)c(Cl)c1 (stereo not given),-10.5% (inactive)
9,Cc1ccc2c(c1)C1CN(C)CCC1N2C(=O)Cn1nnc(-c2ccccc2F)n1 (stereo not given),-101% (active)
10,CC(=NCc1ccc2c(c1)OCO2)c1c(O)[nH]c(=O)[nH]c1=O,-17.3% (inactive)
11,Cc1cccc(OP(=O)(Oc2cccc(C)c2)OC(c2ccccc2)C(F)(F)F)c1 (stereo not given),-3.33% (inactive)
12,CCCCCn1c(=O)c(C(=O)Nc2c(C)n(C)n(-c3ccccc3)c2=O)c(O)c2ccccc21,-20.3% (inactive)
13,CC(C(=O)Nc1ccc(Cl)cc1Cl)N1CC=C(c2ccccc2)CC1 (stereo not given),38% (inactive)
14,Cc1ccnc(-n2c(C)cc(/C=C3\C(=O)NC(=S)N(C)C3=O)c2C)c1,-11.7% (inactive)
15,CC1=C(C(=O)Nc2ccccc2)SCCO1,-98% (active)
16,CN1CCN(c2cc(N3CCNCC3)ccc2[N+](=O)[O-])CC1,12.6% (inactive)
17,COc1ccc(-c2nc(CS(=O)CC(=O)N3CCC4(CC3)OCCO4)c(C)o2)cc1 (stereo not given),-14.2% (inactive)
18,CN(C)C(=O)Oc1cc(=O)n2c3c(cccc13)CCC2,23.5% (inactive)
19,Cc1ccc(-n2c(C)cc(/C=C3\C(=O)NC(=O)N(C)C3=O)c2C)cc1C,23.8% (inactive)
20,O=C1NC(=O)N(c2ccc(F)cc2)C(=O)/C1=C/c1ccc2c(c1)CCCN2Cc1ccccc1,-20.7% (inactive)
21,O=C1N=c2ccccc2=C/C1=C\c1c(O)[nH]c(=S)[nH]c1=O,-19.2% (inactive)
22,c1cc2c(cc1CCNC1CCCCCC1)OCO2,-119% (active)
23,CCOC(=O)C(O)(c1ccc(N=Cc2ccccc2O)c(C)c1)C(F)(F)F (stereo not given),-11.8% (inactive)
24,O=C1NC(=O)C(CCc2ccccn2)(Cc2cccc(Cl)c2Cl)C(=O)N1c1ccc(Br)cc1 (stereo not given),-14.3% (inactive)
25,OC(CNC1CCCCC1)c1ccccc1 (stereo not given),38.6% (inactive)
